Source: PubChem BioAssay (National Center for Advancing Translational Sciences (NCATS))
VP16 counter = counter-screen for ROR gamma inhibitors: Gal4-VP16 reporter. 3.5% of 310,000 active. Drosophila S2 Gal4-VP16 UAS-luciferase, luminescence, 20 h. AID 2546. Potency, µM (top dose mostly 53.6 µM), usual class: inhibitors;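 note: Gal4-VP16 expression switched on by copper sulfate through the metallothionein promoter; nearly all actives have a fitted effect of over 50% in size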
HepG2 viability = kills HepG2 cells in TGF-b inhibitor counter-screen | Potency, µM (highest dose often 46.1 µM), hits mostly cytotoxic | HepG2 CAGA-GFP viability, ATP luminescence, 18 h | 0.76% of 410,000 active
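CellTiter-Glo luminescence gave cytotoxicity after 18 hours at 37 degrees C. The cells were HepG2 CAGA-GFP in 1% FBS DMEM, stimulated with 500 pg/mL TGF-beta after compound addition. %Activity was normalised to no-cell wells (complete cell-killing) and DMSO (no toxicity), and curves were fitted and classified.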
S2 tox = reduces viability in counter-screen for ATXN expression inhibitors | S2 cells (HEK-293 line with an ATXN2-luciferase reporter) viability, CellTiter-Fluor protease fluorescence, 24 h | Potency, µM (top dose mostly 56.7 µM), hits mostly cytotoxic | 0.49% of 400,000 active; note: nearly all actives have a fitted effect of over 40% in size
ATXN2 expr inh = reduces ATXN2 reporter expression in HEK-293 cells. HEK-293 ATXN2-luciferase reporter, luminescence, 24 h. 0.72% of 360,000 active. Potency, µM (series often up to 57 µM), most hits filed as inhibitors; note: nearly all actives have a fitted effect of over 55% in size
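ATXN2-luciferase reporter cells (luciferase flanked by upstream and downstream ATXN2 gene portions) were treated 24 h at 37 °C with compounds at up to 57 uM. SteadyGlo luminescence gave expression; GF-AFC fluorescence gave viability.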
RORgamma inh = ROR gamma (mouse) transcription inhibition; P51450; Drosophila S2 Gal4-RORgamma UAS-luciferase reporter, 20 h; Potency, µM (titrated, usually from 53.6 µM), actives largely listed as inhibitors; 5.4% of 310,000 active; AID 2551; note: nearly all actives have a fitted effect of over 60% in size
Target sequence (P51450 whole entry, looked up, the tested form may be a part): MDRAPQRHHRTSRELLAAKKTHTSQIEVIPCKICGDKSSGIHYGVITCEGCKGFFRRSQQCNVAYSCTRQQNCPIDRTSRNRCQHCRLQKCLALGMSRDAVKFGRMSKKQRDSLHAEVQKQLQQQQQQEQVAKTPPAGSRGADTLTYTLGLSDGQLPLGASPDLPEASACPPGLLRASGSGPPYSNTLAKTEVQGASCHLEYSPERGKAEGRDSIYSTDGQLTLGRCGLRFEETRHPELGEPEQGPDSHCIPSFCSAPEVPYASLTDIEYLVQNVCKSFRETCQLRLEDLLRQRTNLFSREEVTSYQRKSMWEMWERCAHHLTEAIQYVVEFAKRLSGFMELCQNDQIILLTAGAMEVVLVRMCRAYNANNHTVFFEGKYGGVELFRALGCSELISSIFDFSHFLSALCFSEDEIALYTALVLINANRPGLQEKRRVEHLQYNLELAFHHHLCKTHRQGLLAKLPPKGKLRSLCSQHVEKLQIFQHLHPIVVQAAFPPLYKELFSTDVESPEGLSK
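Drosophila S2 cells stably expressing Gal4-DBD/mouse RORγ fusion under metallothionein promoter plus UAS-luciferase; compound 1 h, then 700 uM CuSO4 induction for 20 h at ambient temperature; inhibition read as reduced luminescence.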
TGFb inhibitor = TGF-b pathway inhibition; HepG2 CAGA-GFP TGF-b/SMAD3 reporter, GFP fluorescence, 18 h; TGF-beta stimulated, 500 pg/mL final; AID 588855; Potency, µM (doses to about 46.1 µM), hits mostly inhibitors; 1.2% of 410,000 active; note: nearly all actives have a fitted effect of over 65% in size
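Inhibition was scored as loss of TGF-beta-induced (500 pg/mL final, 18 hours, 37 degrees C) GFP in HEPG2 cells carrying a CAGA-GFP reporter, in DMEM with 1% FBS. Well GFP was summed per cell; Activity was normalised to unstimulated and stimulated DMSO wells, then concentration-response fitting.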
Numbers stand for hits; - = inactive; ? = inconclusive; . = no result given; [ ] = another dose, or the depositor's remark. An excerpt weighted towards active compounds, which were near 6.3% of everything screened. Calls come from the whole dose curve; as a rule, active = well fitted curve in the direction sought with a large enough effect; inconclusive = small, poorly fitted or top-dose-only effect, or another doubt; inactive = no such curve, though single readings can be large; an effect the other way counts as inactive or inconclusive.

SMILES | VP16 counter | HepG2 viability | S2 tox | ATXN2 expr inh | RORgamma inh | TGFb inhibitor
O=C(c1cccc(Cl)c1)N1CCC2CC1c1cc(-c3ccccc3)ccc12 (stereo not drawn) | . | - | - | - | . | ?
C=CCNC(=O)c1cnn2c1NC(=C)C=C2C | . | - | . | . | . | -
C#CCOCCOCCOCCNc1nc(N2CCN(C(=O)CCCCCCCCCCNC(=O)Cn3cc(CCCCCN)nn3)CC2)nc(N2CCN(C(=O)CCCCCCCCCCNC(=O)[C@H]([C@@H](C)CC)n3cc(CCCCN=C(N)N)nn3)CC2)n1 | . | - | 15.8µM | 20µM | . | ?
O=C1c2c(O)cc(O)cc2O[C@H](c2ccc(O)c(O)c2)C1O (stereo partly drawn) | - | . | . | . | - | .
CCN(CC)C(=O)CSC(Nc1ccc(F)cc1)=C(C#N)C#N | - | - | - | - | - | -
Cc1cc(C(=O)Nc2sc3c(c2C#N)CCC(C)C3)no1 (stereo not drawn) | ? | - | - | - | ? | -
O=C(CCNC(=O)Cn1cnc2ccccc2c1=O)NCC1COc2ccccc2O1 (stereo not drawn) | - | 12.6µM | - | - | - | -
O=C(Nc1cc(-c2nc3ccccc3s2)ccc1Cl)c1cc2ccccc2o1 | . | - | - | - | . | -
Cc1c(C)n(CCC#N)c2ccccc12 | - | - | ? | - | - | -
CCNC(=S)NNC(=O)c1cc(-c2cccnc2)nc2ccccc12 | ? | - | - | - | 16µM | -
CC(C)C(=O)NC(=S)N(Cc1ccccc1)Cc1ccccc1 | 5µM | - | - | . | 2.8µM | -
CCOc1cc(/C=N/Nc2nnc(C)n2N)ccc1O | ? | 11µM | - | - | ? | 11µM
O=c1[nH]c(Sc2ccc([N+](=O)[O-])cc2[N+](=O)[O-])nc2ccccc12 | . | 11µM | ? | . | . | 14µM
CCOC(=O)c1c(C)[nH]c(C(=O)OC/C(O)=C(\C#N)c2nc3ccccc3[nH]2)c1C | ? | - | ? | - | ? | -
Cc1cc(NC(=O)c2ccoc2C)ccc1Br | . | - | - | - | . | 15.8µM
CCn1ccc(NS(=O)(=O)c2ccc(N)cc2)nc1=O | . | . | - | - | . | .
Cc1ccc2cc(CN(C(=O)c3ccc4c(c3)OCO4)C3CC3)c(N(C)C)nc2c1 | . | . | - | . | . | .
NS(=O)(=O)c1ccc(CCNC(=O)c2ccc(Cl)s2)cc1 | - | - | - | - | - | -
COc1ccc(/C=N/Nc2nc(N3CCCC3)nc(N3CCCC3)n2)cc1 | ? | - | ? | - | 5.01µM | -
CCOCCOC(=O)c1[nH]c2c(c1C)C(=O)CC(c1ccccc1)C2 (stereo not drawn) | - | - | ? | - | - | ?
O=C(N/N=C/c1ccccn1)c1ccc(Cl)cc1 | 2.51µM | - | - | ? | 1.41µM | ?
O=C(N/N=C/c1cc(Cl)cc([N+](=O)[O-])c1O)NC12CC3CC(CC(C3)C1)C2 | ? | - | - | - | 3.98µM | -
CCCCCn1c(CNC(=O)c2cccs2)nc2ccccc21 | - | - | - | - | - | -
CCOC(=O)C1=C(C)NC(=O)NC1c1cn(-c2ccccc2)nc1-c1ccc(OC(C)C)cc1 (stereo not drawn) | . | - | - | ? | . | ?
O=C(Nc1nc2ccccc2[nH]1)c1cccc(S(=O)(=O)N2CCOCC2)c1 | ? | - | - | - | 8.9µM | -
SMILES | VP16 counter | HepG2 viability | S2 tox | ATXN2 expr inh | RORgamma inh | TGFb inhibitor
CCNC(=S)N/N=C/c1ccc(OCC(=O)Nc2ccc(C)cc2)cc1 | ? | - | - | - | 17.8µM | -
Cc1nn(C)c(Cl)c1NC(=O)OCc1ccc(Cl)cc1Cl | 8.9µM | - | ? | - | ? | ?
CN1CC(=O)NC1=NC(=O)Nc1cccc(Cl)c1 | . | . | . | - | . | .
O=C1COc2cc(S(=O)(=O)NCc3ccco3)c(Cl)cc2N1 | . | - | . | . | . | .
Cc1cccc(NC(=O)CN2C(=O)N/C(=C/c3ccc(C)o3)C2=O)c1 | 17.8µM | - | - | - | ? | -
CC(C)c1nnc(NC(=O)c2nc(SCc3ccc(F)cc3)ncc2Cl)s1 | . | - | - | - | . | -
Cc1cc(C)n2nc(C(=O)N/N=C/c3ccccc3Cl)nc2n1 | - | - | - | - | - | -
COc1ccccc1CNc1cc(-c2cccc(C#N)c2)ncn1 | - | . | . | . | - | .
Cc1ccc(/C=C2\SC(=S)N(CCCC(=O)Nc3cc(C)on3)C2=O)cc1 | ? | - | - | ? | 0.79µM | -
O=C(NCc1ccco1)c1ccc2c(c1)N(Cc1cccc(Cl)c1)C(=O)c1ccccc1S2=O (stereo not drawn) | . | - | . | . | . | -
CCCn1c(N)c(C(=O)CSc2nnc(Cc3cccs3)n2C2CC2)c(=O)n(C)c1=O | . | - | - | . | . | -
COc1cc2cc(C(=O)N(C)C3CCS(=O)(=O)C3)[nH]c2cc1OC (stereo not drawn) | - | - | - | - | 20µM | -
O=C(CNC(=O)c1ccccc1Br)N/N=C/c1ccccc1O | ? | - | . | ? | 3.2µM | ?
COc1ccccc1C(=O)NNC(=O)c1cccc(Br)c1 | - | - | - | - | ? | -
COC(=O)c1ccccc1NC(=S)NC(=O)c1cccc2ccccc12 | 17.8µM | - | - | - | 4.47µM | ?
CCOC(=O)C1=C(c2ccccc2)N=c2s/c(=C\c3ccc(O)cc3)c(=O)n2C1c1cccs1 (stereo not drawn) | - | - | ? | 28µM | - | ?
CCn1cc(C(=O)O)c(=O)c2cc(F)c(N3CCN(C(=S)NC(=O)c4cc(OC)cc(OC)c4)CC3)cc21 | 6.31µM | - | - | . | 2.51µM | -
COc1ccc(-c2[nH]n(-c3ccc([N+](=O)[O-])cc3)c(=O)c2C=NCCN2CCNCC2)cc1 | ? | . | . | . | 14.1µM | .
CCC(=O)N/C(N)=N/c1nc2ccccc2o1 | ? | - | - | - | 13µM | -
Cc1ccc(NC(=O)C2CC(=O)N/C(=N/NC(=O)c3ccc(C)cc3)S2)cc1 (stereo not drawn) | 10µM | - | - | - | 2.2µM | -
CCOC(=O)c1cccc(NC(=O)C2CCCN(S(=O)(=O)c3ccc4c(c3)oc(=O)n4C)C2)c1 (stereo not drawn) | . | - | ? | - | . | ?
Cc1cc(NC(=O)COC(=O)C2CCN(S(=O)(=O)c3ccc(Cl)cc3)CC2)no1 | - | - | - | - | - | -
Cc1cccc(-n2c(SCC(=O)c3ccccc3)nnc2-c2ccc(Br)cc2)c1 | . | - | . | . | . | -
Cc1ccc(-n2cc(C(=O)c3cc(Cl)ccc3O)cc(C#N)c2=O)cc1 | ? | - | - | - | ? | ?
O=[N+]([O-])c1ccc(S(=O)(=O)NNC(=S)NCCc2ccccc2)cc1 | 11µM | - | - | - | 8.9µM | -
SMILES | VP16 counter | HepG2 viability | S2 tox | ATXN2 expr inh | RORgamma inh | TGFb inhibitor
C/C(=N\NC(N)=S)C1=CCC2C3CC[C@H]4CC(O)CC[C@]4(C)C3CC[C@]12C (stereo partly drawn) | ? | - | 4.5µM | . | 2.5µM | ?
Cc1c(Cl)cccc1NC(=S)C(=C([O-])c1ccc(Cl)s1)[n+]1ccccc1 | . | - | ? | - | . | -
CCN1CCc2c(sc(NC(=O)c3ccc(S(=O)(=O)N4CCCC(C)C4)cc3)c2C(=O)OC)C1 (stereo not drawn) | . | - | . | - | . | -
COc1cc(CNCCCN2CCOCC2)cc(Br)c1OCc1ccc(Cl)cc1 | - | - | . | 21µM | - | ?
C[C@@H]1CN(Cc2ccc3c(c2)CN(C(=O)c2ccc(Oc4ccccc4)o2)CCO3)C[C@H](C)O1 | . | . | - | . | . | .
CCN(CC)CC(=O)Nc1sc(C)cc1C(=O)c1ccccc1 | ? | - | - | - | 7.1µM | -
